The text below walks through data of PubChem BioAssay (NCI).

Common to all, as to test: NCI-60 one-dose screen, 48 h (100 = growth as untreated, 0 = no growth, -100 = all killed)
Holding throughout (conditions): 10 µM unless noted

Experiment [1] has as its system SK-MEL-2 melanoma.
In experiment [2] the test system is EKVX NSCLC.
In experiment [3] the test system is SN12C renal.
Experiment [4] concerns UO-31 renal.
The subject of experiment [5] is TK-10 renal.
For experiment [6], the system named is ACHN renal.
Experiment [7] concerns A498 renal.
Experiment [8] deals with CCRF-CEM leukemia.
For experiment [9], the system named is MOLT-4 leukemia.
Experiment [10] concerns SR leukemia.
For experiment [11], the system named is RPMI-8226 leukemia.
For experiment [12], the system named is OVCAR-8 ovarian.
Experiment [13] deals with OVCAR-5 ovarian.
Experiment [14] relates to OVCAR-4 ovarian.
For experiment [15], the system named is SK-OV-3 ovarian.
Experiment [16] has as its system IGROV1 ovarian.
Experiment [17] has as its system OVCAR-3 ovarian.
In experiment [18] the test system is HS 578T breast.
Experiment [19] has as its system NCI/ADR-RES ovarian.
The test system of experiment [20] is CAKI-1 renal.

The panel holds about 83,000 compounds, 20% with a hit somewhere; the sample as a whole holds those more often.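 Single-dose data. Exposure time 48 hours. Values below 10 considered active.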 Values without a mark were called inactive. The source made the active and inactive calls.

On to `FC(F)(F)c1cccc(-c2nnn(Cc3cc(-c4cccc(Cl)c4)no3)n2)c1`, for which the growth is 114% in experiment [1]; 115% in [2]; 101% in experiment [3]; 85.7% in [4]; 109% in [5]; 107% in experiment [6]. The growth was 103% in experiment [7]; 96.1% in experiment [8]; 107% in experiment [9]; 96.2% in experiment [10]; 102% in [11]; 101% in experiment [12]. Further, the growth in experiment [13] is 101%; in experiment [14], 116%; in experiment [15], 98.8%; in [16], 104%; in experiment [17], 114%; in experiment [18] it was 107%. In addition, the growth in experiment [19] was 108%.

Take `CC(=O)O[C@H]1CC[C@@]2(C)C(=CC[C@@H]3[C@@H]2CC[C@]2(C)C(Cl)=C(c4nc5ccc(Cl)cn5c4NC(C)(C)C)C[C@@H]32)C1`: the growth in [1] was 99.9%; in [2] it was 88.1%; in experiment [3], 97.7%; in experiment [4], 86.6%; in experiment [5], 89.3%; in experiment [6], 92.1%. The growth in experiment [7] was 92.8%; in experiment [8] it was 92.3%; in experiment [9] it was 101%; in experiment [10] it was 93%; in experiment [11], 93.9%; in [12], 96.9%. The growth in [13] is 91.5%; in experiment [14], 90.3%; in experiment [15], 105%; in experiment [17], 100%; in [18], 85.6%; in experiment [19] it was 95.4%.

Consider `N#Cc1c(-c2ccc(Cl)cc2)nc(NN=Cc2cccc(Cl)c2)nc1N1CCOCC1`, for which the growth in [1] is 96.5%; in experiment [2] it was 77.7%; in [3] it was 91.8%; in [4] it was 53.5%; in [5], 106%; in experiment [6], 74.3%. Moreover, the growth is 42.2% in experiment [7]; 72.5% in [8]; 53.3% in experiment [9]; 8.74% (active) in experiment [10]; 65.1% in [11]; 96.7% in experiment [12]. For the same compound, the growth in experiment [13] is 103%; in experiment [14], 94.3%; in [15], 111%; in experiment [16], 75.2%; in experiment [17], 87.4%; in experiment [18] it was 96.6%. Also, the growth in [19] was 89.2%.

For the compound `CCNc1nc(-c2ccc(Cl)c(OC)c2)c(-c2ccnc(NCCNS(=O)(=O)c3ccc(Cl)cc3)n2)s1`, the growth is -30% (active) in experiment [1]; 34.9% in experiment [2]; 36.1% in experiment [3]; 40.8% in experiment [4]; 22.5% in experiment [5]; 33.7% in [6]. The growth in [7] was 18.6%; in experiment [8], 21.4%; in experiment [9], 11.2%; in experiment [10] it was 21.5%; in [11], 21.4%; in experiment [12] it was 37.9%. The growth in [13] was 40.7%; in [14], 31.8%; in experiment [15], 1.58% (active); in [16], 39.3%; in [17], -3.31% (active); in experiment [18], 24.1%. The growth in experiment [19] was 33%.

Take `CC(C)(C)n1cc(-c2ccnc(NCCNS(=O)(=O)c3ccc(C(F)(F)F)cc3)c2)c(-c2ccccc2)n1`: the growth in [1] is 105%; in experiment [2], 73.9%; in experiment [3], 86%; in experiment [4], 58.9%; in [5], 104%; in experiment [6] it was 102%. For the same compound, the growth in experiment [20] was 90.6%; in [8] it was 74.6%; in [9], 72.2%; in experiment [10] it was 35.9%; in experiment [11], 81.1%; in [12] it was 89.2%. Also, the growth was 108% in experiment [13]; 84.8% in experiment [14]; 97.8% in [15]; 97.3% in experiment [16]; 94.5% in [17]; 91.5% in [19].

With `COc1ccc(/C=C2/CCc3cc4ccc(OC)cc4[o+]c32)c(O)c1`, the growth in experiment [1] is 85.6%; in experiment [2], 75.7%; in [3] it was 13.6%; in experiment [4], -28.7% (active); in experiment [5], 135%; in [6], 34.3%. Besides, the growth in [7] was 94.9%; in [8], 9.94% (active); in [9], 0.523% (active); in experiment [10] it was -2.1% (active); in experiment [11] it was 14.1%; in experiment [12], 42.9%. For the same compound, the growth is 115% in experiment [13]; 75.9% in experiment [14]; 103% in experiment [15]; 9.32% (active) in [16]; 49.8% in [17]; 75.3% in experiment [18]. In addition, the growth in experiment [19] is 53.8%.

Consider `C(CCCSC1=NCCN1)CCSC1=NCCN1`, for which the growth in [1] was 122%; in [2], 109%; in experiment [3] it was 103%; in experiment [4], 80.3%; in experiment [5], 122%; in experiment [6] it was 100%. For the same compound, the growth in experiment [7] is 103%; in [8], 101%; in experiment [9], 102%; in experiment [10], 95.9%; in [11], 107%; in [12], 98.4%. Further, the growth in experiment [13] is 89.8%; in experiment [14], 98.2%; in experiment [15], 112%; in experiment [16] it was 101%; in [17], 107%; in [18], 104%. In addition, the growth in experiment [19] is 94.4%.

For `CCCCCN(CCCCC)CC(O)c1c(Cl)ccc2ccccc12` (centres undefined), the growth in experiment [1] was 93.4%; in [2], 62.5%; in [3] it was 70.2%; in experiment [4] it was 37.2%; in experiment [5], 98.1%; in [6], 54.7%. Also, the growth was 68.3% in [7]; 67.2% in [8]; 54% in experiment [9]; 32.9% in experiment [10]; 66.2% in experiment [11]; 87.5% in experiment [12]. Moreover, the growth in experiment [13] is 65.8%; in experiment [14], 79.5%; in [15], 93.6%; in experiment [16], 63%; in experiment [17] it was 90.7%; in experiment [19] it was 77.8%.
